Assay results reported in PubChem BioAssay (NCATS).
Potency and affinity values are given separately. The source made the active and inactive calls. Entries that show only a call come without a potency. Calls follow the shape of the full dose curve.

conditions: Ebola virus entry assay, green fluorescence channel

SMILES | outcome
CS(=O)(=O)OCCCCOS(C)(=O)=O | inactive
Cc1oncc1C(=O)Nc1ccc(C(F)(F)F)cc1 | inactive
CCCCNC(=O)NS(=O)(=O)c1ccc(C)cc1 | inactive
COc1ccccc1OCC(O)CN1CCN(CC(=O)Nc2c(C)cccc2C)CC1 (configuration not stated) | inactive
Cn1cnc([N+](=O)[O-])c1Sc1ncnc2nc[nH]c12 | inactive
O=C(O)CCNC(=O)c1ccc(N=Nc2ccc(O)c(C(=O)O)c2)cc1 | inactive
Cc1[nH]c(=O)c(C#N)cc1-c1ccncc1 | inactive
Nc1nnc(-c2cccc(Cl)c2Cl)c(N)n1 | inactive
CCCCN1C[C@H](O)[C@@H](O)[C@H](O)[C@H]1CO | inactive
O=P(O)(O)C(O)(Cc1cccnc1)P(=O)(O)O | inactive
CO[C@@]12[C@H](COC(N)=O)C3=C(C(=O)C(C)=C(N)C3=O)N1C[C@@H]1N[C@@H]12 | inactive
CN/C(=C\[N+](=O)[O-])NCCSCc1ccc(CN(C)C)o1 | inactive
CCN(CC)CCNC(=O)c1cc(Cl)c(N)cc1OC | inactive
CCC1C(=O)OCC1Cc1cncn1C (configuration not stated) | inactive
Cn1c(=O)c2c(ncn2CC(O)CO)n(C)c1=O (configuration not stated) | inactive
Oc1cn2c(n1)Nc1ccc(Cl)c(Cl)c1C2 | inactive
CCCCNc1ccc(C(=O)OCCOCCOCCOCCOCCOCCOCCOCCOCCOC)cc1 | inactive
O=C(c1ccccc1)c1ccc2n1CCC2C(=O)O (configuration not stated) | inactive
Cc1cccc(Nc2ccccc2C(=O)O)c1C | inactive

SMILES | outcome
O=C(OC1C[C@H]2CC[C@@H](C1)[N+]21CCCC1)C(O)(c1ccccc1)c1ccccc1 (some centres not stated) | inactive
Cc1onc(-c2c(Cl)cccc2Cl)c1C(=O)N[C@@H]1C(=O)N2[C@@H]1SC(C)(C)[C@@H]2C(=O)O | inactive
O[C@@H]1CO[C@H]2[C@@H]1OC[C@@H]2O | inactive
CCOc1ccccc1OCCN[C@H](C)Cc1ccc(OC)c(S(N)(=O)=O)c1 | inactive
CNCCc1ccccn1 | inactive
CC[N+](C)(C)c1cccc(O)c1 | inactive
CC(=O)N[C@@H](CS)C(=O)O | inactive
COc1cc(C(=O)NCc2ccc(OCCN(C)C)cc2)cc(OC)c1OC | inactive
CC(C)(C)NC(=O)[C@@H]1CN(Cc2cccnc2)CCN1C[C@@H](O)C[C@@H](Cc1ccccc1)C(=O)N[C@H]1c2ccccc2C[C@H]1O | inactive
COc1ccc2nc(S(=O)Cc3ncc(C)c(OC)c3C)[nH]c2c1 (configuration not stated) | inactive
O=C(CCCCCCC(=O)Nc1ccccc1)NO | inactive
NS(=O)(=O)c1cc2c(cc1C(F)(F)F)NCNS2(=O)=O | inactive
CCCC(=O)Nc1ccc(OCC(O)CNC(C)C)c(C(C)=O)c1 (configuration not stated) | inactive
CCC1(c2ccccc2)C(=O)NCNC1=O | inactive
CCCc1cc(=O)[nH]c(=S)[nH]1 | inactive
NCCC(O)(P(=O)(O)O)P(=O)(O)O | inactive
C[C@@H]1C[C@H]2[C@@H]3CCC4=CC(=O)C=C[C@]4(C)[C@@]3(F)[C@@H](O)C[C@]2(C)[C@@]1(O)C(=O)CO | inactive
N[C@@H](C(=O)N[C@@H]1C(=O)N2C(C(=O)O)=C(Cl)CS[C@H]12)c1ccccc1 | inactive
